Experimental data reported in PubChem BioAssay AID1159580 (chemical genetic matrix, 2015).
Among all 5,500 compounds or so, about 2,000 (36%) were called active. Inconclusive results (about 18%) are left out. No stated cut-off is given here; in the data, active means normalized growth mostly below about 0.91 (no sharp cut-off); inconclusive means no clear call, values can overlap the other calls; inactive means mostly above about 0.92. This is one part of the list.

Assay: chemical genetic growth profiling, strain panel (AID 1159580);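 further: tested at 20 µM; growth read once vehicle control cultures reached saturation at 30 °C; 1 = growth at the plate median or of vehicle wells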
Conditions: growth OD

Measured: normalized growth

NCC(=O)CCC(=O)O
inactive: S. cerevisiae deletion strains, locus YJR075W, strain HOC1, stronger effect = lower value 1.02 | S. cerevisiae deletion strains, locus YKL009W, strain mrt4, stronger effect = lower value 1.07 | S. cerevisiae deletion strains, locus YKL068W, stronger effect = lower value 0.995 | S. cerevisiae deletion strains, locus YKL085W, strain MDH1 (second series), stronger effect = lower value 0.997 | S. cerevisiae deletion strains, locus YKL085W, strain MDH1, stronger effect = lower value 0.997 | S. cerevisiae deletion strains, locus YKL160W, strain elf1, stronger effect = lower value 0.98 | S. cerevisiae deletion strains, locus YKL190W, strain CNB1, stronger effect = lower value 1.01 | S. cerevisiae deletion strains, locus YKR001C, strain vps1, stronger effect = lower value 0.982 | S. cerevisiae deletion strains, locus YKR026C, strain gcn3, stronger effect = lower value 0.981 | S. cerevisiae deletion strains, locus YKR091W, strain srl3, stronger effect = lower value 0.981 | S. cerevisiae deletion strains, locus YLL001W, strain dnm1, stronger effect = lower value 0.93 | S. cerevisiae deletion strains, locus YLL026W, stronger effect = lower value 0.982 | S. cerevisiae deletion strains, locus YLL041C, strain sdh2, stronger effect = lower value 0.987 | S. cerevisiae deletion strains, locus YLR027C, strain aat2, stronger effect = lower value 0.98 | S. cerevisiae deletion strains, locus YLR039C, strain RIC1, stronger effect = lower value 1.03 | S. cerevisiae deletion strains, locus YLR058C, strain SHM2, stronger effect = lower value 1.01 | S. cerevisiae deletion strains, locus YLR102C, strain apc9, stronger effect = lower value 0.983 | S. cerevisiae deletion strains, locus YLR113W, strain HOG1, stronger effect = lower value 1.03 | S. cerevisiae deletion strains, locus YLR221C, strain rsa3, stronger effect = lower value 1.03 | S. cerevisiae deletion strains, locus YLR258W, strain gsy2, stronger effect = lower value 0.994 | S. cerevisiae deletion strains, locus YLR262C, strain YPT6 (second series), stronger effect = lower value 0.958 | S. cerevisiae deletion strains, locus YLR262C, strain YPT6, stronger effect = lower value 1.05 | S. cerevisiae deletion strains, locus YLR268W, strain sec22, stronger effect = lower value 0.953 | S. cerevisiae deletion strains, locus YLR320W, strain mms22, stronger effect = lower value 0.976 | S. cerevisiae deletion strains, locus YLR330W, strain CHS5, stronger effect = lower value 1.01 | S. cerevisiae deletion strains, locus YLR342W, strain FKS1 (second series), stronger effect = lower value 1.03 | S. cerevisiae deletion strains, locus YLR342W, strain FKS1, stronger effect = lower value 0.959 | S. cerevisiae deletion strains, locus YLR357W, strain rsc2, stronger effect = lower value 0.954 | S. cerevisiae deletion strains, locus YLR370C, strain arc18, stronger effect = lower value 1.01 | S. cerevisiae deletion strains, locus YLR371W, strain rom2, stronger effect = lower value 0.988 | S. cerevisiae deletion strains, locus YLR384C, strain iki3, stronger effect = lower value 0.997 | S. cerevisiae deletion strains, locus YLR418C, strain cdc73, stronger effect = lower value 0.994 | S. cerevisiae deletion strains, locus YML016C, strain PPZ1, stronger effect = lower value 1.01 | S. cerevisiae deletion strains, locus YML032C, strain rad52, stronger effect = lower value 0.981 | S. cerevisiae deletion strains, locus YML120C, strain ndi1, stronger effect = lower value 0.983 | S. cerevisiae deletion strains, locus YML124C, strain tub3, stronger effect = lower value 0.997 | S. cerevisiae deletion strains, locus YMR058W, strain fet3, stronger effect = lower value 0.984 | S. cerevisiae deletion strains, locus YMR078C, strain ctf18, stronger effect = lower value 0.991 | S. cerevisiae deletion strains, locus YMR125W, strain sto1, stronger effect = lower value 0.977 | S. cerevisiae deletion strains, locus YMR129W, stronger effect = lower value 0.99 | S. cerevisiae deletion strains, locus YMR205C, strain PFK2, stronger effect = lower value 0.976 | S. cerevisiae deletion strains, locus YMR223W, strain ubp8, stronger effect = lower value 0.998 | S. cerevisiae deletion strains, locus YMR231W, strain pep5, stronger effect = lower value 0.972 | S. cerevisiae deletion strains, locus YMR263W, strain SAP30, stronger effect = lower value 1.01 | S. cerevisiae deletion strains, locus YMR307W, strain GAS1, stronger effect = lower value 1.05 | S. cerevisiae deletion strains, locus YNL067W, strain RPL9B, stronger effect = lower value 0.997 | S. cerevisiae deletion strains, locus YNL071W, strain lat1, stronger effect = lower value 0.995 | S. cerevisiae deletion strains, locus YNL128W, strain TEP1, stronger effect = lower value 1.02 | S. cerevisiae deletion strains, locus YNL153C, strain GIM3, stronger effect = lower value 1 | S. cerevisiae deletion strains, locus YNL183C, strain NPR1, stronger effect = lower value 0.986 | S. cerevisiae deletion strains, locus YNL209W, strain ssb2, stronger effect = lower value 0.997 | S. cerevisiae deletion strains, locus YNL233W, strain BNI4, stronger effect = lower value 1.02 | S. cerevisiae deletion strains, locus YNL248C, strain rpa49, stronger effect = lower value 1 | S. cerevisiae deletion strains, locus YNL250W, strain rad50, stronger effect = lower value 0.993 | S. cerevisiae deletion strains, locus YNL271C, strain bni1, stronger effect = lower value 0.98 | S. cerevisiae deletion strains, locus YNL298W, strain CLA4, stronger effect = lower value 0.984 | S. cerevisiae deletion strains, locus YNL307C, strain MCK1, stronger effect = lower value 1 | S. cerevisiae deletion strains, locus YNL322C, strain KRE1 (second series), stronger effect = lower value 0.964 | S. cerevisiae deletion strains, locus YNL322C, strain KRE1, stronger effect = lower value 1.02 | S. cerevisiae deletion strains, locus YNR049C, strain mso1, stronger effect = lower value 0.981 | S. cerevisiae deletion strains, locus YNR052C, strain pop2, stronger effect = lower value 0.988 | S. cerevisiae deletion strains, locus YOL006C, strain TOP1, stronger effect = lower value 0.983 | S. cerevisiae deletion strains, locus YOL012C, strain htz1 0.968 | S. cerevisiae deletion strains, locus YOL147C, strain pex11, stronger effect = lower value 0.993 | S. cerevisiae deletion strains, locus YOR001W, strain rrp6, stronger effect = lower value 0.994 | S. cerevisiae deletion strains, locus YOR061W, strain CKA2, stronger effect = lower value 1.01 | S. cerevisiae deletion strains, locus YOR069W, strain VPS5, stronger effect = lower value 1.01 | S. cerevisiae deletion strains, locus YOR070C, strain gyp1, stronger effect = lower value 0.989 | S. cerevisiae deletion strains, locus YOR080W, strain dia2, stronger effect = lower value 0.976 | S. cerevisiae deletion strains, locus YOR083W, strain WHI5, stronger effect = lower value 0.954 | S. cerevisiae deletion strains, locus YOR106W, strain vam3, stronger effect = lower value 0.956 | S. cerevisiae deletion strains, locus YOR136W, strain idh2, stronger effect = lower value 0.992 | S. cerevisiae deletion strains, locus YOR144C, strain elg1, stronger effect = lower value 0.986 | S. cerevisiae deletion strains, locus YOR184W, strain ser1, stronger effect = lower value 0.976 | S. cerevisiae deletion strains, locus YOR231W, strain MKK1, stronger effect = lower value 1.04 | S. cerevisiae deletion strains, locus YOR265W, strain rbl2, stronger effect = lower value 0.988 | S. cerevisiae deletion strains, locus YOR270C, strain vph1, stronger effect = lower value 1.01 | S. cerevisiae deletion strains, locus YOR290C, strain snf2, stronger effect = lower value 1.01 | S. cerevisiae deletion strains, locus YOR316C, strain cot1, stronger effect = lower value 0.989 | S. cerevisiae deletion strains, locus YPL051W, strain arl3, stronger effect = lower value 0.997 | S. cerevisiae deletion strains, locus YPL055C, strain LGE1, stronger effect = lower value 1.03 | S. cerevisiae deletion strains, locus YPL078C, strain atp4, stronger effect = lower value 0.948 | S. cerevisiae deletion strains, locus YPL106C, strain sse1, stronger effect = lower value 0.998 | S. cerevisiae deletion strains, locus YPL240C, strain hsp82, stronger effect = lower value 0.985 | S. cerevisiae deletion strains, locus YPL241C, strain CIN2, stronger effect = lower value 1 | S. cerevisiae deletion strains, locus YPL256C, strain CLN2, stronger effect = lower value 1.03 | S. cerevisiae deletion strains, locus YPR119W, strain clb2, stronger effect = lower value 0.983 | S. cerevisiae deletion strains, locus YPR141C, strain kar3, stronger effect = lower value 0.993 | S. cerevisiae deletion strains, locus YPR163C, strain tif3, stronger effect = lower value 0.981 | S. cerevisiae deletion strains, locus YPR167C, strain met16, stronger effect = lower value 0.986 | S. cerevisiae deletion strains, strain wtn01, stronger effect = lower value 0.99 | S. cerevisiae strains, strain wild type, stronger effect = lower value 1.01
